CBFb-RUNX1 inh: CBF-beta/RUNX1 interaction disruption; Potency, µM (titrated, usually from 59.8 µM), for inactives: top-dose activity, negative = inhibition, actives largely listed as inhibitors; Q01196+Q13951; 230,000 tested, under 10 active; AlphaScreen CBFb-His/RUNX1-biotin binding, biochemical; AID 1477; also: % of control where 0% means no effect
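Inhibition was taken as any reduction in AlphaScreen signal from the CBF-beta–RUNX1 pair (His and biotin tags, 30 nM each), measured after compound (15 min) and bead (90 min) incubations at room temperature.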
KinaseGlo FLuc: counter-screen: inhibitors of Kinase-Glo firefly luciferase | Q27757 | Kinase-Glo luciferase, ATP luminescence, 8 min | Potency, µM (highest dose often 38.3 µM), for inactives: at the highest dose activity change, negative = inhibition, hits mostly inhibitors | 200,000 tested, 0.28% active; also: potency is read from the fitted curve at half-maximal effect; % is scaled to controls: 0 for no effect and ±100 for the full control effect; nearly all actives have a fitted effect of over 60% in size
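Compound is pinned into ATP-containing buffer (10 uM ATP, imidazole pH 7.2, 7 mM MgCl2). Kinase-Glo luciferase reagent is then added. Light output is recorded following an 8-min room-temperature incubation.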
PKM2 act: PKM2 (human) enzyme activation; P14618; purified PKM2, Kinase-Glo ATP luminescence, activation; response scale: 0% is enzyme alone, no compound; Potency, µM (highest dose often 57.5 µM), for the others: at the highest dose activation, actives largely listed as activators; 260,000 tested, 0.34% active; AID 1631; also: potency is read from the fitted curve at half-maximal effect; % is scaled to controls: 0 for no effect and ±100 for the full control effect; nearly all actives have a fitted effect of over 55% in size
Target sequence (P14618 whole entry, looked up): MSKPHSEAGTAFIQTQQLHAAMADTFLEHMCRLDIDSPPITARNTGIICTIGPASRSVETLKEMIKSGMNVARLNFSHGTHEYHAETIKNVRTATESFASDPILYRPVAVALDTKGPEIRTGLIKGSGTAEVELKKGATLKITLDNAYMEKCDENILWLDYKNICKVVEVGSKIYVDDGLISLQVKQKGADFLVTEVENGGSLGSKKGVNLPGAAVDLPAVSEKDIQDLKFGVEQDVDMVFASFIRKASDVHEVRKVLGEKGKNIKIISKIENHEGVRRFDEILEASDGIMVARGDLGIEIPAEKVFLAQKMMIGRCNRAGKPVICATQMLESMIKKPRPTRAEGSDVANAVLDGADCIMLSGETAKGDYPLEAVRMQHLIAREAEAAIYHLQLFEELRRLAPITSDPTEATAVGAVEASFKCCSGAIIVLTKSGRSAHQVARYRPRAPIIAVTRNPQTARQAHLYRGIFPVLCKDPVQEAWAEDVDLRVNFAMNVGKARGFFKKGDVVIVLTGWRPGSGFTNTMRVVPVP
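Purified hPK-M2 (>95%) run at intermediate activity with 0.1 mM ADP and 0.5 mM PEP in 50 mM imidazole pH 7.2, KCl, MgCl2; 1 h room temperature. ATP formed read by Kinase-Glo luminescence; normalized to uninhibited and no-enzyme controls.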
Tb PFK inh: T. brucei PFK enzyme inhibition; T. brucei PFK, ADP-Glo luminescence; Potency, µM (doses to about 57.5 µM), for the others: top-dose activity, negative = inhibition, most hits filed as inhibitors; 330,000 tested, 0.17% active;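 also: potency is read from the fitted curve at half-maximal effect; 0% = uninhibited 1x PFK enzyme wells and -100% = no-enzyme wells; nearly all actives have a fitted effect of over 60% in size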
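ADP-Glo luminescence quantified ADP after 45 min at room temperature, with 1.25 nM T. brucei PFK, 0.1 mM ATP and 0.5 mM fructose-6-phosphate in pH 8.0 TEA buffer. qHTS titrations up to 57 µM; curves classified by quality.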
GALK inh: inhibitors of human galactokinase; P51570; Purified GALK, Kinase-Glo residual ATP luminescence; Potency, µM (doses to about 57.5 µM), for inactives: top-dose activity change, negative = inhibition, hits mostly inhibitors; 270,000 tested, 0.007% active; AID 1868; also: potency is read from the fitted curve at half-maximal effect; % is scaled to controls: 0 for no effect and ±100 for the full control effect
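Compounds were pin-transferred into ATP buffer (35 uM final), then GALK plus galactose (5 nM, 100 uM final) was added. After 1 h at room temperature, Kinase-Glo Plus was added and luminescence read after 10 min.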
* = called active by the depositor; ? = inconclusive; · = no result shown; [ ] = remark or other dose. Only some compounds are listed: those with a hit (about 0.56% of all), similar ones and a draw of the others. Calls follow the shape of the dose curve; as a rule, active = well fitted curve in the direction sought with a large enough effect; inconclusive = small, poorly fitted or top-dose-only effect, or another doubt; inactive = no such curve, though single readings can be large; an effect the other way counts as inactive or inconclusive.

SMILES	CBFb-RUNX1 inh	KinaseGlo FLuc	PKM2 act	Tb PFK inh	GALK inh
CCCCCCCC/C=C\CCCCCCCCCCCC(=O)O	-20%	·	·	·	·
CCN(CC)CCNC(=O)c1ccc(Cc2nc3ccccc3[nH]2)cc1	·	0%	·	·	·
Cc1ccc(S(=O)(=O)N2CCN(C(=O)CSc3nncs3)CC2)cc1	12%	·	18µM*	0%	0%
O=C(NCCN1C(=O)S/C(=C\c2cccs2)C1=O)c1ccc(=O)[nH]c1	-3%	2%	4.5µM*	-4%	0%
Cn1c(CCNC(=O)c2ccco2)nc2cc(NS(=O)(=O)c3ccccc3)ccc21	-2%	2%	3.2µM*	-3%	-2%
COC(=O)c1ccc(C)c(NC(=O)c2ccc(Cn3cc([N+](=O)[O-])cn3)o2)c1	-11%	0%	1%	-7%	2%
O=S(=O)(NC1CCC(CNS(=O)(=O)c2c(F)cccc2F)CC1)c1ccc2c(c1)OCCO2 (stereo not given)	·	·	·	-4%	·
O=C(NC1CCN(Cc2ccccc2)CC1)c1ccc(-n2c(=O)c(=O)[nH]c3ccccc32)cc1	·	1%	·	·	·
O[C@@H](c1cc(-c2ccc(Cl)cc2)nc2ccccc12)C1CCCCN1 (stereo not given in full)	·	-2%[7.66 µM]	·	·	·
CCOC(=O)c1c(-c2ccc(C)o2)csc1NC(=O)CSc1nnnn1-c1ccccc1	10%	-1%	7.9µM*	-28%	-1%
COc1nccnc1NS(=O)(=O)c1ccc(N=Cc2c(C)[nH]n(-c3ccc(C)c(C)c3)c2=O)cc1	-12%	10µM*	-42%	-2%	-3%
CCOC(=O)C1CCCN(c2nc3ccccc3nc2C(C#N)C(=O)OCC)C1 (stereo not given)	10%	15%	-1%	-2%	6%
Cc1ccc(S(=O)(=O)N2CCCN(S(=O)(=O)c3ccc(C)cc3)CC2)cc1	5%	3%	8.9µM*	2%	-2%
COc1ccc(O)c(C(=O)c2cnn(-c3ccccc3)c2)c1	·	·	3%	-1%	-2%
COc1ccc2nc(C)cc(SCC(=O)N/N=C/c3ccc(O)c(O)c3)c2c1	?	1%	25µM*	-2%	2%
Cc1ccc(C)c(-n2nnnc2SCC(=O)c2ccc3c(c2)NC(=O)CO3)c1	5%	2%	14µM*	0%	-1%
CN(C)CCNC(=O)c1ccc(Cc2nc3ccccc3[nH]2)cc1	·	-1%	·	·	·
